Out of some 370,000 compounds screened, about 4,100 (1.1%) were called active. Only a selection was taken, and actives are over-represented in it overall. Values without a mark were called inactive.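 Rule for the calls: active = inhibition above the mean over all tested compounds plus 3 SD (cut at about 3.6% in these data); inactive = the rest.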
Assay: DAX1 (NR0B1) inhibitors on StAR promoter, primary screen, cell-based, luminescence, SF-1 (NR5A1), full-length DAX-1 (AID 652010);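 note: 0% = DAX-1 cells with DMSO and 100% = cells lacking DAX-1 with DMSO; higher inhibition means more luminescence from relief of DAX-1 repression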
Details: HEK293T StAR-luciferase reporter, SF-1/DAX-1 repression relief; at 6.8 µM; hits give high values

Structure (SMILES) | inhibition
O=C(NC(=S)Nc1ccccc1C(=O)O)c1ccc(-c2ccc(Br)cc2)o1 | -0.57%
COc1cc(/C=N/O)ccc1OCc1ccc([N+](=O)[O-])cc1 | 4.6% (active)
CCOC(=O)[C@]12CCCCC/C=C\1N(Cc1ccc(OC)cc1)C(=O)[C@H]2CC(=O)NCCCN1CCCC1=O | 0.28%
O=C(CN1CCC(NC(=O)NCc2ccccc2)CC1)Nc1ccc2c(c1)OCCO2 | -0.91%
O=C(Nc1ccc(-n2ccnc2P(=O)(O)c2ccccc2)cc1)c1ccccc1Br | 0.24%
CCCc1cc(=O)[nH]c2nnc(SCC(=O)Nc3nnc(SCC)s3)n12 | 2.35%
O=C(NCCC1=CCCCC1)C1CCN(S(=O)(=O)c2ccc(Cl)s2)CC1 | 0.02%
Cc1ccc(NC(=S)Nc2ncccc2C)c(C)c1 | 4.16% (active)
COc1ccc(-n2c(SCC(=O)Nc3ccc(C)c(Cl)c3)nc3ccccc3c2=O)cc1 | -1.67%
COC(=O)C1CN(CC(C)C)CCS(=O)(=O)N1Cc1ccc(F)cc1 (centres undefined) | -0.94%
Cc1nn2c(c1-c1ccccc1)N=C(c1ccco1)CC2c1ccccc1 (centres undefined) | -0.86%
CCN(c1ccccc1)S(=O)(=O)c1ccc(OCC(=O)N2CCCC2)cc1 | 4.72% (active)
COc1cccc(NC(=O)CCc2nnc3ccc(N4CCC(C)CC4)nn23)c1 | -0.5%
Cc1ccc(N/N=C2\COC(C)(C)CC2=O)cc1 | -0.09%
Clc1ccc(Nc2ccc3ccccc3n2)cc1 | 2.89%
Cn1c(SCC(=O)c2cccs2)nnc1-c1ccco1 | 0.71%
O=C(CCCCCN1C(=O)C2C3C=CC(C3)C2C1=O)Nc1ccccc1 (centres undefined) | 1.39%
CCc1cc(C(=O)N(CC)CC(=O)Nc2c(F)cccc2F)sc1C | -0.69%
C=CCN1[C@@H](Cc2ccccc2)COc2cccc(N3CCSCC3)c2S1(=O)=O | 0.68%
Cc1ccc(Cn2cc(CN3[C@@H](C)COc4cc(Br)ccc4S3(=O)=O)nn2)cc1 | -0.52%
Cc1cccc(OC(C)C(=O)N2CCc3ccccc3C2)c1 (centres undefined) | -0.08%
O=C(Nc1nc2ccc(Cl)cc2s1)c1cc(-c2ccc(Cl)cc2)nc2ccccc12 | 0.51%
CCCCCCN1CCS(=O)(=O)N(Cc2ccc(C(F)(F)F)cc2)C(C(=O)OC)C1 (centres undefined) | -0.72%

Structure (SMILES) | inhibition
COC(=O)Nc1nc2ccc(C(=O)C3CC3)cc2[nH]1 | 7.48% (active)
O=C(NCCCc1ccccc1)c1cc(COc2c(F)cccc2F)on1 | 1.02%
CCNC(=O)c1cccc(NC(=O)C2CC(=O)N(CCc3ccccc3)C2)c1 (centres undefined) | 0.37%
CNC(=S)N1N=C(c2ccccc2)CC1c1ccc(Br)cc1 (centres undefined) | -0.46%
N#CCC[C@H]1CC[C@]2(CCCN(Cc3ccc(Cl)cc3)C2)O1 | 0.06%
O=C1CSC2=NCN(c3ccccc3)CN12 | -0.05%
CN(CC(=O)Nc1ccc(C(N)=O)cc1)S(=O)(=O)c1ccc2c(c1)OCCO2 | -0.16%
CCN(CC)S(=O)(=O)c1cccc(NC(=O)c2ccc(S(=O)(=O)N3CCCC3)cc2)c1 | -3.89%
Cc1nc2ccc(S(=O)(=O)N(C)CC(=O)NC(C)c3ccccc3)cc2s1 (centres undefined) | -0.1%
Cc1sc2nc(COC(=O)C(NC(=O)c3ccc(Cl)cc3Cl)C(C)C)[nH]c(=O)c2c1C (centres undefined) | -0.03%
COc1ccc(Nc2ccc3ccccc3c2)cc1 | 3.94% (active)
O=C(CSc1cccc[n+]1[O-])c1ccc(-c2ccccc2)cc1 | 6.13% (active)
O=C(CCS(=O)(=O)c1ccccc1)Nc1ccc(Cl)c(Cl)c1 | -0.2%
O=C(N/N=C/C=C/c1ccco1)c1cccs1 | 0.78%
COc1ccc(-n2c(SCC(=O)Nc3ccc4cn[nH]c4c3)nnc2-c2cccnc2)cc1 | 0.02%
COC(=O)[C@]12C[C@H](CC(=O)NCc3cccc4ccccc34)C(=O)N(CCc3ccc(OC)c(OC)c3)C1=C[C@H](C1CCCC1)O[C@@H]2C | -1.59%
Cc1ccc(C(=O)C2CCN(CC(=O)NCCC(C)C)CC2)cc1 | -0.3%
O=C(COC(=O)CNC(=O)c1ccccc1F)NCC(F)(F)F | -0.62%
N/C(=N\OC(=O)CCC1CCCCC1)c1ccccn1 | 4.25% (active)
O=c1c2cc([N+](=O)[O-])ccc2nc2n1CCC2 | 0.07%
C=CCn1c(SCC(=O)Nc2ccc(NC(C)=O)cc2)nc2sc(C)c(C)c2c1=O | 4.82% (active)
C#CCNC(=O)C[C@H]1C[C@@]2(C(=O)OC)C(=C[C@H](C(C)C)O[C@@H]2C2CC2)N(Cc2ccco2)C1=O | 0.65%
O=C(CCS(=O)(=O)Cc1ccccc1)Nc1ccc2c(c1)OCCO2 | -0.13%

Structure (SMILES) | inhibition
COC(=O)[C@]1(C#N)CC(=O)N(CC2CCCCC2)[C@@H]1c1ccccc1 | 1.2%
CCCCCCCCN1C(=O)[C@@H](CC(=O)N2CCN(C(=O)OCC)CC2)C[C@@]2(C(=O)OC)C1=C[C@H](C1CCCC1)O[C@@H]2C | 0.13%
COc1ccc(C(=O)NC2CCN(C(=O)Nc3ccc(F)cc3)CC2)cc1 | -0.44%
CC(C)(C)OC(=O)NCc1cc(F)ccc1/C=C/S(=O)(=O)NCCc1ccccc1 | -0.93%
CC[C@@H](CCC(=O)N(c1ccccc1)c1ccccc1)C1CC1 | -1.2%
Nc1nonc1-n1nnc(C(=O)N/N=C/c2ccc(Cl)cc2)c1-c1ccc2c(c1)OCO2 | 0.01%
COC(=O)C1CN(Cc2cn(Cc3ccc(F)cc3)nn2)CCS(=O)(=O)N1Cc1ccc(Cl)cc1 (centres undefined) | -0.95%
O=c1c2ccccc2nc2n1C(CSc1ccc(Cl)cc1)CN2 (centres undefined) | 0.41%
COC(=O)[C@@]12CCCCC=C1N(CCc1ccc(Cl)cc1)C(=O)[C@H]2CC(=O)NCc1ccc(OC)c(OC)c1 | -1.83%
O=C1CC[C@@H](COc2ccc3[nH]cc(-c4ccccc4)c3c2-c2ccccc2)N1 | -0.82%
CCSc1nnc(NC(=O)c2ccc(C)cc2)s1 | 5.52% (active)
Cn1c(-c2ccco2)nc2cc3ccccc3cc21 | 4.28% (active)
O=C(Nc1cc(-c2nc3ncccc3o2)ccc1Cl)c1ccco1 | -1.38%
COc1ccc(CCNC(=O)COC(=O)Cc2ccccc2F)cc1 | 5.57% (active)
COc1ccc(C2Nc3ccccc3C(=O)N2c2ccc(Cl)cc2)cc1Cn1cc([N+](=O)[O-])cn1 (centres undefined) | 3.84% (active)
COc1ccc(S(=O)(=O)N(C)CC(=O)Nc2ccc3c(c2)OCCO3)cc1OC | 0.16%
COC(=O)c1ccc(CNC(=O)c2ccc3oc(C(C)C)nc3c2)cc1 | 4.25% (active)
O=[N+]([O-])c1ccc2nc(-c3ccccn3)[nH]c2c1 | 3.65% (active)
COC(=O)C1=C(C)N(Cc2ccccc2C(F)(F)F)C(=NCC2CC2)NC1c1cccc(Cl)c1 (centres undefined) | 0.1%
COc1cc(C2c3cc4c(cc3C(O)C3COC(=O)C23)OCO4)cc(OC)c1OC (centres undefined) | 7.49% (active)
COC(=O)Cc1nnn2c1[C@H](C)[C@H](c1ccccc1Br)OCC2 | -0.78%
C/C(=N\OC(=O)c1ccccc1)c1c(C)nc2cc(C)ccn12 | -0.48%
NS(=O)(=O)c1ccc2nc(NC(=O)CS(=O)(=O)c3ccc(F)cc3)sc2c1 | 0.31%

Structure (SMILES) | inhibition
CCCCCCNC(=O)O[C@H]1CN(C(=O)OC(C)C)N(C(=O)OC(C)C)[C@@H]2CN(S(=O)(=O)c3ccc(C)cc3)C[C@]12O | 4.45% (active)
Cc1ccnc(NC(=O)CCCOc2ccccc2)c1 | 0.57%
CCC(NC(=O)C1C2C=CC3(CN(Cc4ccccc4)C(=O)C13)O2)c1ccccc1 (centres undefined) | -0.13%
N/C(=N\OC(=O)Cc1ccc([N+](=O)[O-])cc1)c1ccccn1 | 0.83%
O=C(CSc1cccc[n+]1[O-])NCCCc1ccccc1 | -0.54%
O=S1(=O)c2c(NCc3ccco3)cccc2Oc2ccccc2CN1Cc1cn(Cc2cccc(C(F)(F)F)c2)nn1 | -0.91%
Clc1ccc(C(Cn2ccnc2)OCc2ccsc2Cl)c(Cl)c1 (centres undefined) | -1.62%
Cc1ccc2nc(-c3ccccc3)c(CC3CCCCC3)n2c1 | 3.67% (active)
CCOc1cc(C(=S)N2CCOCC2)ccc1OS(=O)(=O)c1ccc(Br)cc1 | 0.06%
Cc1ccccc1CS(=O)(=O)Cc1ccc(C(=O)Nc2ccc(Cl)cc2)o1 | -3.88%
CC(C)c1cc(C(=O)N/N=C/c2ccoc2)c(O)c(C(C)C)c1 | -0.83%
O=C(CSc1nnc(-c2ccco2)o1)NCC(=O)c1ccccc1 | 1.51%
C=CCN1C(=O)[C@@H](CC(=O)NCCCCc2ccccc2)[C@]2(C(=O)OCC)CCCCC/C=C/12 | -0.85%
CC(=O)NC1(c2ccc(F)cc2)CCN(C(=O)c2c(F)cccc2F)CC1 | -0.58%
CC1CC(C)CN(CCC(=O)Nc2ccc3c(c2)CCC3)C1 (centres undefined) | -0.49%
Cc1ccc(NC(=O)c2oc3ccccc3c2C)c([N+](=O)[O-])c1 | 0.06%
COc1cc2c(cc1OC)/C(=C/C(=O)c1ccc(NC(C)=O)cc1)NCC2 | -0.03%
COc1ccc(C(=NN)c2ccc(OC)cc2)cc1 | 0.31%
Cc1ccc2nc(-c3ccc(NC(=O)CN(C)S(=O)(=O)c4ccccc4)cc3)sc2c1 | 3.65% (active)
O=C(CSc1nc2ccccc2n1Cc1ccccc1Cl)N/N=C\c1c[nH]c2ccccc12 | -0.91%

From PubChem BioAssay AID652010 (The Scripps Research Institute Molecular Screening Center, 2013)
